This note sets out measurements from PubChem BioAssay (Tox21).

Unmarked numbers belong to inactive results. Inconclusive results are not listed. The source made the active and inactive calls. Unless noted, the call rests on the fitted dose curve; in most records, active means well fitted curve in the direction sought with a large enough effect in the repeat runs; inconclusive means weak or mixed curves; inactive means no such curve, though single readings can be large; an effect the other way counts as inactive or inconclusive.

Assay [1] deals with Thyrotropin-releasing hormone receptor (Homo sapiens) (UniProt P34981). Kind of assay: qHTS assay to identify small molecule agonists of the thyrotropin-releasing hormone receptor (TRHR) signaling pathway (AID 1346891; calls by dose curve;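 further: HEK293 cells expressing TRHR with calcium dye readout; series mostly up to about 58 µM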). In a few lines: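 Agonist-mode calcium mobilisation screen: TRHR-transfected HEK293 cells cultured overnight (18 h), dye-loaded for 2 h at 37 °C, exposed to compounds, and monitored by fluorescence for 3 min.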
Thyrotropin-releasing hormone receptor (Homo sapiens), sequence (P34981 whole entry, looked up): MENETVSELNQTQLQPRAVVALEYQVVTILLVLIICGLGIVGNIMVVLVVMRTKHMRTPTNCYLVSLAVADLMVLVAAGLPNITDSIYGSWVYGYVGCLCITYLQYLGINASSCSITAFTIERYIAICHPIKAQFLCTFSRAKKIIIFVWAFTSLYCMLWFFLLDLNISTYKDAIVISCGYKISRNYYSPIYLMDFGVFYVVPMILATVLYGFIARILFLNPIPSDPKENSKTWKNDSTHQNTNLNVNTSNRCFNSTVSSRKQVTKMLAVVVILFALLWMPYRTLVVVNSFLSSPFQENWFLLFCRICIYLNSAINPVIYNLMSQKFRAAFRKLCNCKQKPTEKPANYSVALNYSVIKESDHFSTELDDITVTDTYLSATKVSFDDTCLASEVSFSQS
On the technique in general: In qHTS, concentration-response curves come from the screen itself.

The nature of assay [2]: Human pregnane X receptor (PXR) small molecule agonists, qHTS cell viability counter screen (AID 1346977). Further: nearly all actives have a fitted effect of over 50% in size. Further: potency means the concentration at half of the fitted maximal effect. The essentials:
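Measures live-cell protease fluorescence (CellTiter-Fluor) in PXR-Luc HepG2 cells treated 24hr with compounds at 37C. Cells had 5hr to attach before pin transfer of DMSO solutions.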

Assay [3] in a line: Caspase-3/7 induction in CHO-K1 cells by small molecules, qHTS cell viability counter screen (AID 1346979). Further: nearly all actives have a fitted effect of over 35% in size. The essentials: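 In the same wells as the caspase read, viability of compound-treated wild-type CHO-K1 cells was assessed using CellTiter-Fluor, added after 16hr at 37C and measured by fluorescence following 1hr further incubation.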
Assay [4] can be described thus: Caspase-3/7 induction in CHO-K1 cells by small molecules, qHTS assay (AID 1346980). Further: nearly all actives have a fitted effect of over 15% in size. The essentials:
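Wild-type cells were seeded at 1,500 per well and settled 5 hr at 37 C, 5% CO2, then exposed to DMSO-dissolved compounds for 17 hr. Caspase-Glo 3/7 reagent was added, and luminescence was read after 30min at room temperature.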

Assay [5] addresses Nuclear receptor subfamily 1 group I member 2 (Homo sapiens) (UniProt O75469). Kind of assay: Human pregnane X receptor (PXR) small molecule agonists, qHTS assay (AID 1346982). Further: nearly all actives have a fitted effect of over 35% in size. Further: potency means the concentration at half of the fitted maximal effect. The essentials:
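PXR-Luc HepG2 reporter cells (CYP3A4-driven luciferase) in 5% charcoal-stripped FBS medium, plated 5 h before compound addition, then treated 24 h at 37C. Luciferase read by ONE-Glo luminescence after 30 min at room temperature.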

The target of assay [6] is Acetylcholinesterase (Homo sapiens) (UniProt P22303). Briefly: Acetylcholinesterase (AChE) small molecule antagonists: colormetric cell-based qHTS assay (AID 1347395; calls by dose curve; further: nearly all actives have a fitted effect of over 30% in size; further: potency means the concentration at half of the fitted maximal effect). In a few lines: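 Endogenous AChE of human neuroblastoma SH-SY5Y cells was measured with an Ellman-type DTNB/acetylthiocholine mix. Compound pretreatment lasted 30 min at 37 C; substrate reaction ran 90 min at 37 C.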
Acetylcholinesterase (Homo sapiens), sequence (P22303 whole entry, looked up): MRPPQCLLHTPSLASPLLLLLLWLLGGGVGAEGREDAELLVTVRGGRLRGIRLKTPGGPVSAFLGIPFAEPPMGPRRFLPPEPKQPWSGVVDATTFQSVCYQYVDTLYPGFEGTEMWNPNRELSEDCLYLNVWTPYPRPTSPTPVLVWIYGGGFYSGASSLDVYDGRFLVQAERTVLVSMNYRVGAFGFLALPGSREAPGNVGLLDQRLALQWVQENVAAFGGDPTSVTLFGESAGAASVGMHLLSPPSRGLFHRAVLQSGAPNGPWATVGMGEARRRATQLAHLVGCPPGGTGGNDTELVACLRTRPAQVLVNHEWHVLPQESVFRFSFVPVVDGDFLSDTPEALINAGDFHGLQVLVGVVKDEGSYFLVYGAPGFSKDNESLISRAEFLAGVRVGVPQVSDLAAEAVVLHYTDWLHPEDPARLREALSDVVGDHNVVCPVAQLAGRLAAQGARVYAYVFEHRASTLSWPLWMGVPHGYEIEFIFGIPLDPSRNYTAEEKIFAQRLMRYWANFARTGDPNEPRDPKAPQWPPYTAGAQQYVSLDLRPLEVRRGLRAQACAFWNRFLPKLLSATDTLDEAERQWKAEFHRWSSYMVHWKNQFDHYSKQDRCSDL

Assay [7] has the same target. Kind of assay: Acetylcholinesterase (AChE) small molecule antagonists: enzyme-based qHTS assay (AID 1347397; calls by dose curve; further: nearly all actives have a fitted effect of over 55% in size; further: potency means the concentration at half of the fitted maximal effect). Particulars: Potency: AChE enzyme activity inhibition. In a few lines: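 Recombinant human AChE, dispensed at 50 mU/mL, was preincubated with Tox21 10K compounds or DMSO vehicle for 30 min at room temperature. DTNB plus acetylthiocholine was then added, and thiocholine was measured colorimetrically after a further 10 min.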

Assay [8] shares this target. Kind of assay: Acetylcholinesterase (AChE) small molecule antagonists: fluorescence cell-based qHTS assay (AID 1347398; calls by dose curve; further: nearly all actives have a fitted effect of over 50% in size; further: potency means the concentration at half of the fitted maximal effect). Particulars: Potency: AChE activity. In a few lines:
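Human SH-SY5Y cells were plated overnight at 37 C, exposed to compound for 30 min at 37 C, 5% CO2, then given acetylthiocholine plus Thiolite Green for 40 min at room temperature; thiocholine fluorescence (Ex/Em 490/520 nm) reports endogenous AChE activity.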

The target is the same in assay [9]. Briefly: Acetylcholinesterase (AChE) small molecule antagonists: enzyme-based qHTS assay with human liver microsomes (AID 1347399; calls by dose curve; further: nearly all actives have a fitted effect of over 60% in size). Particulars: Potency: qHTS inhibition. In a few lines:
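Recombinant human AChE (50 mU/mL in the enzyme mix) and human liver microsomes (0.25 mg/mL final) were preincubated with compound and NADPH (0.25 mg/mL final) for 30 min at 37 C. Acetylthiocholine/DTNB was then added; thiocholine was read colorimetrically after 10 min at room temperature.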

In assay [10] the target is Cytochrome P450 2D6 (Homo sapiens) (UniProt P10635). Briefly: Cytochrome P450 Family 2 Subfamily D Member 6 (CYP2D6) small molecule antagonists: luciferase reporter qHTS assay (AID 1671196). Further: series mostly up to about 120 µM; nearly all actives have a fitted effect of over 50% in size. In a few lines:
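Cell-free P450-Glo system: CYP2D6 with proluciferin substrate was pre-incubated with compound for 10 min, then reacted with NADPH regeneration for 1 h at room temperature. Luciferin product was detected after 20 min, and data were reported as relative luminescence units.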
In general terms: A reporter such as luciferase makes a cellular process visible.

Assay [11] addresses Cytochrome P450 2C19 (Homo sapiens) (UniProt P33261). Briefly: Cytochrome P450 Family 2 Subfamily C Member 19 (CYP2C19) small molecule antagonists: luciferase reporter qHTS assay (AID 1671197). Further: nearly all actives have a fitted effect of over 65% in size. Further: potency means the concentration at half of the fitted maximal effect. The essentials: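 P450-Glo CYP2C19 system: enzyme-substrate mix with compound 10 min at room temperature, then NADPH regeneration solution, 1 h at 37C. Proluciferin-to-luciferin conversion detected by luminescence after 20 min with detection reagent; ketoconazole as positive control.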

For assay [12], the target named is Cytochrome P450 2C9 (Homo sapiens) (UniProt P11712). Kind of assay: Cytochrome P450 Family 2 Subfamily C Member 9 (CYP2C9) small molecule antagonists: luciferase reporter qHTS assay (AID 1671198). Further: nearly all actives have a fitted effect of over 50% in size. Further: potency means the concentration at half of the fitted maximal effect. The essentials: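 CYP2C9 activity was measured with a P450-Glo proluciferin substrate. Enzyme–substrate mix was held with compound for 10 min at room temperature, then NADPH regeneration solution was added for 1 h at 37C. Luciferin product was read as luminescence.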
Cytochrome P450 2C9 (Homo sapiens), sequence (P11712 whole entry, looked up): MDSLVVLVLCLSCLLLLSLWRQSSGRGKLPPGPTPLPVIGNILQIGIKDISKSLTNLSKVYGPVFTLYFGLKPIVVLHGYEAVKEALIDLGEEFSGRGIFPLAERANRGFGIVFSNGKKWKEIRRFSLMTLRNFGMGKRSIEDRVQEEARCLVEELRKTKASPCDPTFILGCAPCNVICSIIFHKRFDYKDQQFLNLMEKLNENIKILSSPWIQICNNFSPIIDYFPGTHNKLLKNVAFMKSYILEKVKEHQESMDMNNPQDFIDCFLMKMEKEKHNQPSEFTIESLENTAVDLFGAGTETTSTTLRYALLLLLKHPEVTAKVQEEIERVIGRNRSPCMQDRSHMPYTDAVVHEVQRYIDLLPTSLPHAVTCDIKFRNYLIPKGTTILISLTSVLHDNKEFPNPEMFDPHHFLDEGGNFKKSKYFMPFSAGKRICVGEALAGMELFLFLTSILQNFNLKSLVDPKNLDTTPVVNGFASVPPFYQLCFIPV

For assay [13], the target named is Cytochrome P450 1A2 (Homo sapiens) (UniProt P05177). Kind of assay: Cytochrome P450 Family 1 Subfamily A Member 2 (CYP1A2) small molecule antagonists: luciferase reporter qHTS assay (AID 1671199). Further: nearly all actives have a fitted effect of over 50% in size. Further: potency means the concentration at half of the fitted maximal effect. In a few lines:
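P450-Glo CYP1A2 enzyme–proluciferin substrate mix with compound 10 min at room temperature, then NADPH regeneration 1 h at room temperature. Luciferin detection reagent added, luminescence read after 20 min; furafylline positive control.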

Assay [14] concerns the target Voltage-gated inwardly rectifying potassium channel KCNH2 (Homo sapiens) (UniProt Q12809). Briefly: Human Ether-a-go-go-Related Gene (hERG) channel small molecule antagonists: fluorescence cell-based qHTS assay (AID 1671200). The essentials: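 Quantitative HTS in hERG-U2OS cells: thallium entry through the channel reports activity, read as continuous 480/540 nm fluorescence over 2 min after stimulus addition.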
Background: Block of hERG is tested as a sign of cardiac risk.

Assay [15] in a line: Caspase-3/7 induction in HepG2 cells by small molecules, qHTS cell viability counter screen (AID 1346981). Further: series mostly up to about 92 µM; nearly all actives have a fitted effect of over 30% in size. In a few lines: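 Wild-type HepG2 cells, 2,000/well, settled 5 hr at 37 C, 5% CO2 before compound addition. Viability read by CellTiter-Fluor fluorescence, reagent added after 16 hr compound exposure, then 1 hr at 37C, in the same wells as the caspase read.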
Assay [16] addresses Cytochrome P450 3A4 (Homo sapiens) (UniProt P08684). Briefly: Cytochrome P450 Family 3 Subfamily A Member 4 (CYP3A4) small molecule antagonists: luciferase reporter qHTS assay (AID 1671201). The essentials:
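Inhibition of CYP3A4 is measured as loss of light: the enzyme converts a proluciferin substrate to luciferin, detected luminescently. Reaction ran 1 h at room temperature with NADPH regeneration after a 10 min compound preincubation.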

A short description of assay [17]: Caspase-3/7 induction in HepG2 cells by small molecules, qHTS assay (AID 1346978). Further: nearly all actives have a fitted effect of over 15% in size. In a few lines: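 Wild-type HepG2 cells (2,000/well) were settled 5 h at 37 C, 5% CO2, then exposed to compounds in DMSO for 17 h. Caspase-3/7 activity was read by luminescence 30 min after adding Caspase-Glo 3/7 reagent at room temperature.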

Voltage-gated inwardly rectifying potassium channel KCNH2 (Homo sapiens), sequence (Q12809 whole entry, looked up): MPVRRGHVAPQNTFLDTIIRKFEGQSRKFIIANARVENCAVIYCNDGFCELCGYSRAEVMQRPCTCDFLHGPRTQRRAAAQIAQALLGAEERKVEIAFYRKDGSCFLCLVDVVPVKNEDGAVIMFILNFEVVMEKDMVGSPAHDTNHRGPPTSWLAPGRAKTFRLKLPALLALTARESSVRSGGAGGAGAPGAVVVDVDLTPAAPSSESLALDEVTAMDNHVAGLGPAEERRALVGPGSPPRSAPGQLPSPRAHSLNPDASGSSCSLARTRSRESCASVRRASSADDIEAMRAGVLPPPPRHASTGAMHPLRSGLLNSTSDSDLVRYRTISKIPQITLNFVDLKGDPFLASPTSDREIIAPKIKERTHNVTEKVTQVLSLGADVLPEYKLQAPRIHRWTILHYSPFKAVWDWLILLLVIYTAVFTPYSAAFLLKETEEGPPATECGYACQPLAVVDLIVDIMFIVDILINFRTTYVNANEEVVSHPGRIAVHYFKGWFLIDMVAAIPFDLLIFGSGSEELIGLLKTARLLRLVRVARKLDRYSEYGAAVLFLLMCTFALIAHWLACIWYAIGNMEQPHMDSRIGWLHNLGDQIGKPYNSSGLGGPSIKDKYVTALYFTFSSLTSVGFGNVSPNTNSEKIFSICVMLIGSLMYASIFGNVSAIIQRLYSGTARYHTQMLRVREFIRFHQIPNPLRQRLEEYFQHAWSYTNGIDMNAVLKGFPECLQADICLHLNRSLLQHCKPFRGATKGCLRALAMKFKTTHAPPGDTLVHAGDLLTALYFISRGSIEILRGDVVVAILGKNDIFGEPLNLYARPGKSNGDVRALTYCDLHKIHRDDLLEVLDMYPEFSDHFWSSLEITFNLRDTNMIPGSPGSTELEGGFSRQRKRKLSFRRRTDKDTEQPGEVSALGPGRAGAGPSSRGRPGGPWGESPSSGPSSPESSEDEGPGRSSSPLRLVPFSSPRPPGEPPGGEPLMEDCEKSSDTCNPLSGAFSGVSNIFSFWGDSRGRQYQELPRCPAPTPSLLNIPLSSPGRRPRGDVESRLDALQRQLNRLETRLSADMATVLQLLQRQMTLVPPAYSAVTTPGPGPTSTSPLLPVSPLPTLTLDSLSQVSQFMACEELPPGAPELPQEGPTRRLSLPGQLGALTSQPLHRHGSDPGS
Cytochrome P450 2C19 (Homo sapiens), sequence (P33261 whole entry, looked up): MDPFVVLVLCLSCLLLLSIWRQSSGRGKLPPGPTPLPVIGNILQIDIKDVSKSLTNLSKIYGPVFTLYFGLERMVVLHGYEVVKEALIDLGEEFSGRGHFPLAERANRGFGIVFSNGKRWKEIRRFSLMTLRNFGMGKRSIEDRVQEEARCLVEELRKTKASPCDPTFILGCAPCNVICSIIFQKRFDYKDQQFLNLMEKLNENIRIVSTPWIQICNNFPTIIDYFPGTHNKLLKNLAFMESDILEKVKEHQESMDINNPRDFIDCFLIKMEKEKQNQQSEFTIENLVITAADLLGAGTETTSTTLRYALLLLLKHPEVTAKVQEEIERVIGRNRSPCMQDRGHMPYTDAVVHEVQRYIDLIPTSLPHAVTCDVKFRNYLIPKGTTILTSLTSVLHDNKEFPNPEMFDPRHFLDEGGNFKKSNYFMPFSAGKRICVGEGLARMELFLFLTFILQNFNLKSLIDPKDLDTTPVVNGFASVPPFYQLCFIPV
Nuclear receptor subfamily 1 group I member 2 (Homo sapiens), sequence (O75469 whole entry, looked up): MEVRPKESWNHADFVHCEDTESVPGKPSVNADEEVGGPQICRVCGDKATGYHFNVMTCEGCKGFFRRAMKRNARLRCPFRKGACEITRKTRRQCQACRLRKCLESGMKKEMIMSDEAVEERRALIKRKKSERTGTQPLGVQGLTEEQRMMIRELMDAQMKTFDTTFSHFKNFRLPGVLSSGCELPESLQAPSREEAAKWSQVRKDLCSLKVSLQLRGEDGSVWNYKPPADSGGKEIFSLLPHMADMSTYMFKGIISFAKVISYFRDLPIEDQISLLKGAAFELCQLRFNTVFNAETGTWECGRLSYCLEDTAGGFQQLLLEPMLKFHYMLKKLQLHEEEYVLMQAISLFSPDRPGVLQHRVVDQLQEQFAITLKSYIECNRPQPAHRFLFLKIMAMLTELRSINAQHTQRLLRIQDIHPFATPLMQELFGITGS
Cytochrome P450 3A4 (Homo sapiens), sequence (P08684 whole entry, looked up): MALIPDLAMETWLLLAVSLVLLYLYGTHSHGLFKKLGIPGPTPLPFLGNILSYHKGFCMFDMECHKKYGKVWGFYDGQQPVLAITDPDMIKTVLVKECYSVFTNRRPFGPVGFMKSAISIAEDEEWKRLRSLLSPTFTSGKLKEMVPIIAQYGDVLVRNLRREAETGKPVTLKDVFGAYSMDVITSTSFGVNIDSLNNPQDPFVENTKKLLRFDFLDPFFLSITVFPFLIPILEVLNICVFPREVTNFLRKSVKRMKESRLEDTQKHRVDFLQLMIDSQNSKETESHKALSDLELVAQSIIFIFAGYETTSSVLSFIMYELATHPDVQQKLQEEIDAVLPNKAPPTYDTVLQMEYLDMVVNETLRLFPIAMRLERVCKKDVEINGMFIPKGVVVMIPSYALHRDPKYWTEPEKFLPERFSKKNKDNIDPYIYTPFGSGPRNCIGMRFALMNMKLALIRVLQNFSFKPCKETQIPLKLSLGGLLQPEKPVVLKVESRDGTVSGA
Cytochrome P450 2D6 (Homo sapiens), sequence (P10635 whole entry, looked up): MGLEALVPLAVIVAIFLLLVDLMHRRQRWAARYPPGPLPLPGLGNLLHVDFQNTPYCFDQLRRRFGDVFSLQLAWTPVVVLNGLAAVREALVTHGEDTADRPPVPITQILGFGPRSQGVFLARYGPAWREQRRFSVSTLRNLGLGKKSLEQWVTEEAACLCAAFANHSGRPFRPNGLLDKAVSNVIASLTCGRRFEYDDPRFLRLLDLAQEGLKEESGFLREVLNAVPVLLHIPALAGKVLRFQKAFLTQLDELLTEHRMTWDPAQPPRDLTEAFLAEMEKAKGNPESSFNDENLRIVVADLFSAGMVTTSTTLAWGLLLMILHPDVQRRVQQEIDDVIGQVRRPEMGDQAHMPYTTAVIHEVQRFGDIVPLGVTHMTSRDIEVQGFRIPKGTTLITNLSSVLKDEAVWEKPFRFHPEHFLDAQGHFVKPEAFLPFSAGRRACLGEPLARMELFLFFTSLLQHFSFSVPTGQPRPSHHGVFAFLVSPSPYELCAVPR

As for `CCOc1nc(F)cc2nc(S(=O)(=O)Nc3c(Cl)cccc3Cl)nn12`, the Potency entry in assay [1], in assay [2], in assay [3], in [4], in assay [5] and in assay [6] was “inactive” each time. Besides, the Potency entry in assay [7], in [8], in assay [9], in assay [10], in [11] and in assay [13] was “inactive” in each case. Moreover, the Potency entry in assay [14] was “inactive”. For the same molecule, in [12], the Potency was 71 µM (active).

As to `C=CC(=O)OC(C)(C)C`, the Potency result in [1], in assay [2], in assay [3], in assay [4], in assay [15] and in [5] was “inactive” each time. In addition, the Potency entry in assay [6], in assay [7], in assay [8], in assay [9], in assay [10] and in assay [14] was “inactive” each time. Also, the Potency result in [16] was “inactive”. The results for the Potency in [11] and in assay [13] were 30.6 µM (active) and 2.43 µM (active), respectively.

Consider `N#Cc1ccc(Cl)cc1`, for which the Potency entry in assay [1], in [2], in [3], in [15], in assay [5] and in [6] was “inactive” in each case. The Potency result in [7], in assay [8], in [9], in assay [10], in assay [11] and in assay [12] was “inactive” in each case. For the same molecule, the Potency entry in assay [13] and in [16] was “inactive” throughout.

Consider `CN1C[C@H](CNC(=O)OCc2ccccc2)C[C@@H]2c3cccc4c3c(cn4C)C[C@H]21`, for which the Potency entry in assay [1], in [17], in assay [15], in [5], in assay [12] and in assay [13] was “inactive” in each case. In addition, the Potency result in assay [16] was “inactive”. Further, the Potency in assay [2] was 26.6 µM (active); in [6], 3.47 µM (active); in assay [7] it was 7.76 µM (active); in assay [8] it was 0.871 µM (active).

In the case of `O=[N+]([O-])c1ccccc1CCl`, the Potency entry in [1], in [2], in [3], in assay [4], in [15] and in assay [6] was “inactive” in each case. Besides, the Potency result in assay [7], in assay [8], in [9], in assay [12], in [14] and in [16] was “inactive” throughout. Besides, in assay [5], the Potency was 0.0039 µM (active).

With `CCC(Cl)CCl` (stereo not given), the Potency entry in assay [1], in [2], in assay [3], in [4], in assay [15] and in assay [5] was “inactive” each time. Also, the Potency entry in assay [6], in assay [7], in [8], in assay [10], in assay [11] and in assay [12] was “inactive” each time. Besides, the Potency entry in assay [13], in assay [14] and in assay [16] was “inactive” each time.

Turning to `Cc1cc(=O)[nH]o1`, the Potency entry in [1], in assay [2], in [3], in [4], in [15] and in assay [5] was “inactive” each time. The Potency entry in [6], in assay [7], in [8], in assay [9], in assay [10] and in assay [13] was “inactive” each time. Moreover, in [16], the Potency entry is “inactive”. The Potency in assay [12] is 110 µM (active).

On to `c1ccoc1`, for which the Potency entry in assay [1], in assay [2], in assay [4], in assay [15], in assay [5] and in assay [6] was “inactive” in each case. Moreover, the Potency result in assay [7], in [8], in [10], in assay [11], in [12] and in assay [13] was “inactive” in each case. Further, the Potency entry in assay [14] and in [16] was “inactive” each time.
